From PubChem BioAssay (EPA / NIEHS)
Where “and” joins values, the source holds several entries; their conditions need not be identical. Equal entries are not always repeated. Records with an inconclusive call do not appear. The source holds several records for some structures; these can differ, active in one and inactive in another. Calls of active or inactive are those of the source. The calls were made as follows, unless noted: active = hit-call score of the fitted dose curve at least 0.9, where 1 is the maximum; inconclusive = response in the unintended direction; inactive = score below 0.9.

Columns and labels:
[1] = target: Aryl hydrocarbon receptor (Homo sapiens) (UniProt P35869); assay: ATG_Ahr_CIS: Attagene CIS-FACTORIAL HepG2 Assay for human Aryl Hydrocarbon Receptor (Ahr) (AID 2282930; active = hit-call score of the fitted dose curve at least 0.9, where 1 is the maximum; inactive = score below 0.9); conditions: HepG2 AhR cis-factorial reporter transcription; actives raise or lower the signal
Procedure, shortened: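 HepG2 cells transiently transfected with cis-element-driven multiplexed reporter transcription units; endogenous transcription factor activity measured as reporter mRNA 24 h after dosing. RT-PCR, 6-FAM labelling, HpaI digestion, capillary electrophoresis; bidirectional fitting versus DMSO baseline.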

[2] = ATG_AP_2_CIS: Attagene CIS-FACTORIAL HepG2 Assay for human Activator Protein 2 (AP-2) (AID 2282932; active = hit-call score of the fitted dose curve at least 0.9, where 1 is the maximum; inactive = score below 0.9); conditions: HepG2 AP-2 cis-reporter, Attagene transcription factor profiling; actives raise or lower the signal
Procedure, shortened: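 Cells (HepG2) transfected with promoter-driven reporter constructs, treated 24 h. Total RNA reverse-transcribed, reporter cDNA PCR-amplified, FAM-labelled by primer extension, digested, resolved by capillary electrophoresis. Activity fitted both directions versus DMSO.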

[3] = target: Transcription factor E2F1 (Homo sapiens) (UniProt Q01094); assay: ATG_E2F_CIS: Attagene CIS-FACTORIAL HepG2 Assay for human E2F Transcription Factor 1 (AID 2282935; active = hit-call score of the fitted dose curve at least 0.9, where 1 is the maximum; inactive = score below 0.9); conditions: HepG2 Attagene cis-reporter, E2F reporter RNA transcripts; actives raise or lower the signal
Procedure, shortened: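 First, HepG2 cells were transfected with reporter transcription units. Next, they were dosed for 24 h. Then RNA was isolated, converted to cDNA, PCR-amplified, FAM-labeled, HpaI-digested and analyzed by capillary electrophoresis.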

[4] = ATG_GLI_CIS: Attagene CIS-FACTORIAL HepG2 Assay for human Zinc Finger Protein GLI1 (AID 2282945; active = hit-call score of the fitted dose curve at least 0.9, where 1 is the maximum; inactive = score below 0.9); conditions: HepG2, Attagene cis-factorial reporter mRNA, GLI element; actives raise or lower the signal
Procedure, shortened: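 HepG2 cells transiently transfected with cis-promoter multiplexed reporter units report endogenous transcription factor activity. After 24 h chemical exposure, reporter mRNA was quantified by RT-PCR, 6-FAM labelling, HpaI digestion and capillary electrophoresis, with bidirectional fitting against DMSO.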

[5] = ATG_PPRE_CIS: Attagene CIS-FACTORIAL HepG2 Assay for human Peroxisome Proliferator-activated Response Element (PPRE) (AID 2282958; active = hit-call score of the fitted dose curve at least 0.9, where 1 is the maximum; inactive = score below 0.9); conditions: HepG2 PPRE cis-element reporter, Attagene transcription factor profiling; actives raise or lower the signal
Procedure, shortened: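 HepG2 cells are transiently transfected with multiplexed cis-promoter reporter units to report endogenous PPAR activity. After 24 h dosing, reporter mRNA is read by RT-PCR and capillary electrophoresis. Fitting is bidirectional against DMSO.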

[6] = ATG_SREBP_CIS: Attagene CIS-FACTORIAL HepG2 Assay for human Sterol Regulatory Element Binding (SREBP) (AID 2282962; active = hit-call score of the fitted dose curve at least 0.9, where 1 is the maximum; inactive = score below 0.9); conditions: HepG2 Attagene cis-factorial SREBP reporter, mRNA; actives raise or lower the signal
Procedure, shortened: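 Endogenous factor activity is measured in HepG2 through multiplexed reporter units under cis-element control. Following a 24 h incubation, reporter transcripts are reverse-transcribed, PCR-amplified and sized by capillary electrophoresis; activity is fitted in both directions relative to DMSO.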

[7] = target: human Peroxisome Proliferator-activated Receptor alpha (PPARa), PPARA (gene 5465) (UniProt Q07869); assay: ATG_PPARa_TRANS: Attagene TRANS-FACTORIAL HepG2 Assay for human Peroxisome Proliferator-activated Receptor alpha (PPARa) (AID 2283001);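 as to AC50: potency for gain of reporter signal over DMSO so agonist or activator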
Procedure, shortened: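 Cells (HepG2) are transfected with multiple reporter transcription units, exposed to chemical for 24 h, then total RNA is reverse-transcribed and amplified. Labelled products are quantified by capillary electrophoresis; induction is referenced to DMSO.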

[8] = target: Peroxisome proliferator-activated receptor gamma (Homo sapiens) (UniProt P37231); assay: ATG_PPARg_TRANS: Attagene TRANS-FACTORIAL HepG2 Assay for human Peroxisome Proliferator-activated Receptor-gamma (PPARg) (AID 2283007)
Procedure, shortened: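 HepG2 cells are transiently transfected with GAL4-UAS reporter units driven by chimeric NR-Gal4 fusions and dosed for 24 h. Reporter mRNA is quantified by RT-PCR, 6-FAM labelling, HpaI digestion and capillary electrophoresis. Induction is scored against DMSO.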

[9] = target: human Thyroid Receptor alpha (THRa1), THRA (gene 7067) (UniProt P10827); assay: ATG_THRa1_TRANS: Attagene TRANS-FACTORIAL HepG2 Assay for human Thyroid Receptor alpha (THRa1) (AID 2283014)
Procedure, shortened: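 Transient HepG2 transfection, NR-Gal4 chimera driving GAL4-UAS reporters; 24 h compound exposure; total RNA, oligo(dT) RT, PCR, fluorescent primer extension, capillary electrophoresis. Upward direction vs DMSO control.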

[10] = target: Cellular tumor antigen p53 (Homo sapiens) (UniProt P04637); assay: TOX21_p53_BLA_p2_ratio: Tox21 HCT-116 p53 Agonism Beta-lactamase Assay, Ratio, Phase 2 (AID 2283592)
Procedure, shortened: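 Readout: blue/green (460/530 nm) FRET emission ratio after 2 h CCF4-AM loading at room temperature, excitation 405 nm. HCT116 p53 bla cells, 16 h compound exposure at 37C, 5% CO2; agonist direction fitted against DMSO baseline.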

[11] = target: Cellular tumor antigen p53 (Homo sapiens) (UniProt P04637); assay: TOX21_p53_BLA_p3_ratio: Tox21 HCT-116 p53 Agonism Beta-lactamase Assay, Ratio, Phase 3 (AID 2283596)
Procedure, shortened: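 Cells were seeded at 4000/well, rested 5 h at 37C, then dosed with DMSO compound solutions (217-fold dilution) for 16 h. CCF4-AM substrate was loaded for 2 h at room temperature, and the 460/530 nm emission ratio was fitted for gain of signal versus DMSO.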

[12] = target: Cellular tumor antigen p53 (Homo sapiens) (UniProt P04637); assay: TOX21_p53_BLA_p5_ratio: Tox21 HCT-116 p53 Agonism Beta-lactamase Assay, Ratio, Phase 5 (AID 2283599)
Procedure, shortened: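 HCT-116 cells carrying a p53-inducible beta-lactamase reporter were seeded at 4000 cells/well and dosed after 5 h with compound in DMSO (217-fold dilution). After 16 h at 37C, CCF4-AM substrate was added for 2 h, and the 460/530 nm emission ratio was scored as gain-of-signal versus DMSO.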

[13] = TOX21_p53_BLA_p5_viability: Viability Assessment in the Tox21 HCT-116 p53 Agonism Beta-lactamase Assay, Phase 5 (AID 2283600)
Procedure, shortened: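 ATP luminescence (CellTiter-Glo, 30 min, RT) served as the viability read-out, with loss of signal indicating cytotoxicity. Compounds in DMSO were pinned at a 217-fold dilution onto 4000 cells/well and incubated 16 h, 37C.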

[14] = target: Cellular tumor antigen p53 (Homo sapiens) (UniProt P04637); assay: TOX21_p53_BLA_p4_ratio: Tox21 HCT-116 p53 Agonism Beta-lactamase Assay, Ratio, Phase 4 (AID 2283601)
Procedure, shortened: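 HCT116 cells carrying an inducible beta-lactamase reporter were plated at 4000 cells/well, rested 5 h, then exposed to compounds in DMSO (217-fold dilution) for 16 h at 37C. CCF4-AM substrate was loaded 2 h at room temperature; 460/530 nm emission ratio scored gain-of-signal versus DMSO.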

[15] = ATG_M_61_CIS: Attagene CIS-FACTORIAL HepG2 Assay for M61 Transcription Factor (Internal Marker) (AID 2282937; active = hit-call score of the fitted dose curve at least 0.9, where 1 is the maximum; inactive = score below 0.9); conditions: HepG2 Attagene CIS-FACTORIAL M61 internal marker reporter; actives raise or lower the signal
Procedure, shortened: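 HepG2 cells transiently transfected with multiplexed cis-promoter reporter units reporting endogenous transcription factor activity, measured 24 h after dosing. Reporter mRNA quantified by RT-PCR and capillary electrophoresis; bidirectional fit against DMSO baseline.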

[16] = ATG_PXRE_CIS: Attagene CIS-FACTORIAL HepG2 Assay for human Pregnane X Receptor Element (PXRE) (AID 2282957; active = hit-call score of the fitted dose curve at least 0.9, where 1 is the maximum; inactive = score below 0.9); conditions: HepG2 Attagene CIS-FACTORIAL PXRE reporter, mRNA; actives raise or lower the signal
Procedure, shortened: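 Read-out: fluorescence of reporter-specific RT-PCR products resolved by capillary electrophoresis, fitted bidirectionally relative to DMSO. Human HepG2 liver cells carried transfected cis-promoter reporter units and were exposed to chemicals for 24 h.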

[17] = ATG_Oct_MLP_CIS: Attagene CIS-FACTORIAL HepG2 Assay for human Octamer-Binding Transcription Factor (Oct) (AID 2282993; active = hit-call score of the fitted dose curve at least 0.9, where 1 is the maximum; inactive = score below 0.9); conditions: HepG2 Attagene cis-factorial Oct reporter, mRNA; actives raise or lower the signal
Procedure, shortened: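 After 24 h compound exposure, transfected HepG2 cells were lysed for total RNA; reporter-specific cDNA was PCR-amplified, fluorescently labelled and sized by capillary electrophoresis. Bidirectional curve fitting used DMSO as baseline.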

[18] = ACEA_ER_AUC_viability: ACEA Biosciences xCELLigence Real-Time Cell Analysis on Estrogen Receptor Agonism for Viability (AID 2283782);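 also: hit means loss of impedance signal meaning reduced cell growth or viability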
Procedure, shortened: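 Continuous-exposure impedance cell analysis uses T-47D cells in charcoal-stripped serum, eight 1:4 dilutions topping at 100 uM final, biological duplicate. Area under the growth curve at 80 h is fitted against DMSO baseline.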

[19] = ATG_PBREM_CIS: Attagene CIS-FACTORIAL HepG2 Assay for human Phenobarbital-responsive Enhancer Module (PBREM) (AID 2282955; active = hit-call score of the fitted dose curve at least 0.9, where 1 is the maximum; inactive = score below 0.9); conditions: HepG2 PBREM cis-reporter, Attagene multiplexed transcription; actives raise or lower the signal
Procedure, shortened: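 HepG2 cells transiently transfected with multiple cis-regulated reporter units measure endogenous transcription factor activity; 24 h compound exposure. Reporter mRNA quantified by RT-PCR, fluorescent labelling, HpaI digestion and capillary electrophoresis; bidirectional fit versus DMSO.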

[20] = target: Retinoic acid receptor RXR-alpha (Homo sapiens) (UniProt P19793); assay: ATG_RXRa_TRANS: Attagene TRANS-FACTORIAL HepG2 Assay for human Retinoid X Receptor alpha (RXRa) (AID 2283012)
Procedure, shortened: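 Measures exogenous chimeric NR-GAL4 activity in transfected HepG2 liver cells after 24 h of dosing. Induced reporter mRNA was detected by RT-PCR with capillary electrophoresis, and gain of signal was analysed against DMSO.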

Measured: AC50

Sequence of Retinoic acid receptor RXR-alpha (Homo sapiens) (P19793 whole entry, looked up, the tested form may be a part): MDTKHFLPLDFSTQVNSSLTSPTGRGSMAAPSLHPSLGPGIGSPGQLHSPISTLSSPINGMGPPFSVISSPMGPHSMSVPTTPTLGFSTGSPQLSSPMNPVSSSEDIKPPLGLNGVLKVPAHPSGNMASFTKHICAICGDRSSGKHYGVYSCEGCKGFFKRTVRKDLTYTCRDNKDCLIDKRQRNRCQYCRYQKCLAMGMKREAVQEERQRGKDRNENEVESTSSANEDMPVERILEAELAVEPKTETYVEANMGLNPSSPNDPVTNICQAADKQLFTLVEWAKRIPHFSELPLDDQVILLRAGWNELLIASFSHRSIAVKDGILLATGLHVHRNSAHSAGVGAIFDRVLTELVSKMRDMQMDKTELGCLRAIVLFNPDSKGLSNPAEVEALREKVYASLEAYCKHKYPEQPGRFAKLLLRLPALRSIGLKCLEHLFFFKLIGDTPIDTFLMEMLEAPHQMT
Sequence of Aryl hydrocarbon receptor (Homo sapiens) (P35869 whole entry, looked up): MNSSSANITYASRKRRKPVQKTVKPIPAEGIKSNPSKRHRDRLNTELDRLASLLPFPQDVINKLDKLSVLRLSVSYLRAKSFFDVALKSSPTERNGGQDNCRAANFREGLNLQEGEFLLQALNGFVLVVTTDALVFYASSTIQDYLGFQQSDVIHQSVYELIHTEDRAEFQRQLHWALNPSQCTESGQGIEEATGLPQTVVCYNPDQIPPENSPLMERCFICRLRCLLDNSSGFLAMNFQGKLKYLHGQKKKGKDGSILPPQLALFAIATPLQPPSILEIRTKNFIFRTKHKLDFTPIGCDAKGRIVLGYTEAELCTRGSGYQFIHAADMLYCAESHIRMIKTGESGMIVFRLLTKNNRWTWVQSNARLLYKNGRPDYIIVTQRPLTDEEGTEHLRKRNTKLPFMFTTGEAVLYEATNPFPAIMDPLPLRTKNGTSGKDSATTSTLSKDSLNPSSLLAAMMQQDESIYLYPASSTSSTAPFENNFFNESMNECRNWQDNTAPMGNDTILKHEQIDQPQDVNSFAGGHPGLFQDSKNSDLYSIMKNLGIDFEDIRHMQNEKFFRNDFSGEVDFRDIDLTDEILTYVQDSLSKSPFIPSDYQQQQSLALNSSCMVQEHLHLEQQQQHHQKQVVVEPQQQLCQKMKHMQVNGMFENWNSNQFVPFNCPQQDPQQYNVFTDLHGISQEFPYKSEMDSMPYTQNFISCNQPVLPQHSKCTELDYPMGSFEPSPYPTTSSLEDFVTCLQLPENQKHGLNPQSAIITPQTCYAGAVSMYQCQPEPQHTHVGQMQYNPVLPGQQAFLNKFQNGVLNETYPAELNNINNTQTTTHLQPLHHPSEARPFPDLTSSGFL
Sequence of Cellular tumor antigen p53 (Homo sapiens) (P04637 whole entry, looked up): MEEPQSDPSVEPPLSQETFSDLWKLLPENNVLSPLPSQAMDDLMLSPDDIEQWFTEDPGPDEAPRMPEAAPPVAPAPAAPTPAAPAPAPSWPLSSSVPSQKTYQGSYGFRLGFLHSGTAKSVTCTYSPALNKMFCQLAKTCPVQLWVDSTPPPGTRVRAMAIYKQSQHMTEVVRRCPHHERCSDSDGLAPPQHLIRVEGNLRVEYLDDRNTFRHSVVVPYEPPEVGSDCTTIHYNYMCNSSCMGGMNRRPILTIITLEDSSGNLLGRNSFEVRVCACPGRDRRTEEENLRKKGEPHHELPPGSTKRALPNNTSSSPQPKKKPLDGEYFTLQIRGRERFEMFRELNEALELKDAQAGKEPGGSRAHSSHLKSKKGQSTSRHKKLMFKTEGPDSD
Sequence of human Peroxisome Proliferator-activated Receptor alpha (PPARa), PPARA (gene 5465) (Q07869 whole entry, looked up): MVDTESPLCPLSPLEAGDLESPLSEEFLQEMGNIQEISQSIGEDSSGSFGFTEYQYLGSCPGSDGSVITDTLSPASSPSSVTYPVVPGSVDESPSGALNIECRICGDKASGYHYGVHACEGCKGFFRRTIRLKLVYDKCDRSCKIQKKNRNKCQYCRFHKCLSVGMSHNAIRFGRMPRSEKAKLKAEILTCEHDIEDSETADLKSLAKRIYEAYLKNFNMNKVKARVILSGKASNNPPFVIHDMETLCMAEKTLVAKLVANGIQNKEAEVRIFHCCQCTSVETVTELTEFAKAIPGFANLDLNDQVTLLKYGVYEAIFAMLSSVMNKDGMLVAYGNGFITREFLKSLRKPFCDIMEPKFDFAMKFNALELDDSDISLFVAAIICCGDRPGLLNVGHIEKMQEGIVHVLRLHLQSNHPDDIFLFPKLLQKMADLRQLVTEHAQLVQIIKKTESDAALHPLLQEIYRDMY
Sequence of Transcription factor E2F1 (Homo sapiens) (Q01094 whole entry, looked up): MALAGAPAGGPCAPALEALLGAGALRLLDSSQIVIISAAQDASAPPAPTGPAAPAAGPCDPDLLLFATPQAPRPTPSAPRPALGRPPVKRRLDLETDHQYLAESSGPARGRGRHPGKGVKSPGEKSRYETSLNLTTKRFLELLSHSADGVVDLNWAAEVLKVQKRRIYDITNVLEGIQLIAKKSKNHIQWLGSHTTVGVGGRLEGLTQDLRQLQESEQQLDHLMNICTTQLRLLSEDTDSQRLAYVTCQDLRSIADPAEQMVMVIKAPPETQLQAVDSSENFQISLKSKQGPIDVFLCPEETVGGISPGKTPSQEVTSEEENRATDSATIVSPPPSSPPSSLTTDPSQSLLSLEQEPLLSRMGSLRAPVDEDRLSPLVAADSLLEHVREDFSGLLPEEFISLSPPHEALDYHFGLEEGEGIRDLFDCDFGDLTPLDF
Sequence of Peroxisome proliferator-activated receptor gamma (Homo sapiens) (P37231 whole entry, looked up, the tested form may be a part): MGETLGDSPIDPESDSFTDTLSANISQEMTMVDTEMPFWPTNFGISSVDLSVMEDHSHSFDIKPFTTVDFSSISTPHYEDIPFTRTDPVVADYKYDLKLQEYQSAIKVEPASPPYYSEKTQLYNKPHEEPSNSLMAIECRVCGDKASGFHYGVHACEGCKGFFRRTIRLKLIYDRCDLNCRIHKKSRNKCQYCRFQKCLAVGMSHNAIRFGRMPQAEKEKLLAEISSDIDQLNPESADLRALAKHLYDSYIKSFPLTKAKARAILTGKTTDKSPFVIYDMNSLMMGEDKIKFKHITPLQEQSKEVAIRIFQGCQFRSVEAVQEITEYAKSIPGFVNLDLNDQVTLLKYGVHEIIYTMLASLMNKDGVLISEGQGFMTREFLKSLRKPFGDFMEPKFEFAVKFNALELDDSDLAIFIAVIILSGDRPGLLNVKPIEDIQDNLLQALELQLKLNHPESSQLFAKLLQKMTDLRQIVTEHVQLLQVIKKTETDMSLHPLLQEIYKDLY
Sequence of human Thyroid Receptor alpha (THRa1), THRA (gene 7067) (P10827 whole entry, looked up, the tested form may be a part): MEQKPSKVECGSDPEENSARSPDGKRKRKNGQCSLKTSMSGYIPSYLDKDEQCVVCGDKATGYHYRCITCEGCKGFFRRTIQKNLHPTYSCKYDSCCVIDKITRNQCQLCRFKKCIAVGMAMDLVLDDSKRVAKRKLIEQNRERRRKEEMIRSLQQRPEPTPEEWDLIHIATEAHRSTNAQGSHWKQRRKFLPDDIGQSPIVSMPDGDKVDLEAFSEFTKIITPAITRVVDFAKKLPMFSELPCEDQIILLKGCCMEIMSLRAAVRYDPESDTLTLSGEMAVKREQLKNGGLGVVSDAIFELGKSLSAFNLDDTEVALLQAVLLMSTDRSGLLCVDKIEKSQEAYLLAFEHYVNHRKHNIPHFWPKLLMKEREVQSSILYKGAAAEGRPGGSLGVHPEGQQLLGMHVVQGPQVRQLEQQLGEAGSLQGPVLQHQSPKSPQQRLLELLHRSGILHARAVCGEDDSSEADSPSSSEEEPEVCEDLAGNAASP

CCCOC(=O)c1ccccc1C(=O)OCCC
active: [8] 86.3 µM
not listed: [15] | [16] | [17] | [18] | [19] | [20]
inactive: all other assays above

O=C(CCl)c1ccccc1
inactive: [1] | [3] | [15] | [4] | [16] | [5] | [6] | [17] | [10] | [11] | [12] | [13] | [14]
active: [7] 50.2 µM | [8] 16.4 µM | [9] 55.9 µM | [11] 64.3 µM | [18] 10.9 µM

CCC[N+](=O)[O-]
active: [1] 68.9 µM
not listed: [7] | [8] | [20]
inactive: all other assays above

CC(C)(O)C#N
active: [16] 27.4 µM
not listed: [2] | [5] | [9] | [20]
inactive: all other assays above

O=[N+]([O-])c1ccc(Cl)cc1
not listed: [5] | [6] | [8] | [9] | [11] | [19]
inactive: all other assays above

CCN(CC)C(=S)S
active: [8] 51.5 µM
inactive: [1] | [2] | [4] | [17] | [20] | [9]

CCOP(=O)(OCC)OCC
not listed: [2] | [15]
inactive: all other assays above

Cc1ccccc1CCl
not listed: [2] | [9] | [16]
inactive: all other assays above

CC(C)(c1cc(Cl)c(O)c(Cl)c1)c1cc(Cl)c(O)c(Cl)c1
active: [4] 60.7 µM | [8] 3.75 µM | [10] 37 µM and 16.5 µM | [11] 48.2 µM and 17.7 µM | [12] 24.2 µM | [14] 19.7 µM | [18] 90.8 µM
inactive: [1] | [2] | [3] | [16] | [5] | [20] | [9] | [12] | [13] | [14]

CC(C)C(=O)Cl
inactive: [1] | [2] | [15] | [4] | [16] | [5] | [6] | [17] | [7] | [20] | [18]

CC1OC(C)OC(C)O1 (stereo not given)
active: [11] 34.1 µM
inactive: [1] | [2] | [3] | [15] | [16] | [5] | [8] | [20] | [9] | [10] | [11] | [12] | [14] | [18]

C[C@]12CC[C@H](O)C[C@H]1CC[C@@H]1[C@@H]2C[C@@H](O)[C@]2(C)[C@@H](C3=CC(=O)OC3)CC[C@]12O
inactive: [1] | [3] | [15] | [19] | [5] | [20] | [9]
active: [2] 0.865 µM | [16] 1.87 µM | [17] 2.08 µM | [7] 1.78 µM | [8] 1.87 µM | [18] 1.75 µM

N#CCNCC#N
not listed: [2] | [4] | [9] | [11] | [12] | [13]
inactive: all other assays above

CNC(=N[N+](=O)[O-])NCC1CCOC1 (stereo not given)
inactive: [1] | [2] | [15] | [4] | [19] | [6] | [17] | [11] | [12] | [14]

Cc1ccc(C)c2ccccc12
active: [1] 27.7 µM
not listed: [4] | [6] | [10] | [11] | [12] | [13] | [14] | [16]
inactive: all other assays above

C=Cc1cccc(CCl)c1
active: [17] 46.2 µM
not listed: [3] | [4] | [5] | [8] | [16] | [18] | [20]
inactive: all other assays above

COc1ccc(CO)cc1
not listed: [8] | [10] | [14] | [15] | [18] | [19]
inactive: all other assays above
